PubChem BioAssay (EPA / NIEHS)
Active and inactive are the calls of the source. The calls were made as follows: active = hit-call score of the fitted dose curve at least 0.9, where 1 is the maximum; inactive = score below 0.9.

Legend:
[1] = read-out: Fatty acid synthase (Homo sapiens) (UniProt P49327); experiment: LTEA_HepaRG_FASN: Life Technologies and Expression Analysis (LTEA) Assay for Fatty Acid Synthase (FASN) using HepaRG (AID 2283448); conditions: mRNA level, 48 h; actives raise or lower the signal;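 as to AC50: differentiated human HepaRG liver cells in serum-free induction medium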
Outline: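 Cells were plated, cultured 48 h, switched to serum-free induction medium, then dosed in duplicate (max 100 uM, half-log dilutions, 0.5% DMSO) for 48 h. RNA was then isolated and FASN quantified by qRT-PCR.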

[2] = read-out: Cyclin D2 (CCND2), CCND2 (gene 894); experiment: LTEA_HepaRG_CCND2: Life Technologies and Expression Analysis (LTEA) Assay for Cyclin D2 (CCND2) using HepaRG (AID 2283449); conditions: mRNA level, 48 h; actives raise or lower the signal
Outline: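 CCND2 transcript levels, quantified by qRT-PCR and normalised to three housekeeping genes, were fitted bidirectionally against 0.5% DMSO. HepaRG cultures were dosed 48 h in duplicate with an 8-point half-log series up to 100 uM.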

[3] = read-out: Cyclin Dependent Kinase Inhibitor 1A (CDKN1A), CDKN1A (gene 1026); experiment: LTEA_HepaRG_CDKN1A: Life Technologies and Expression Analysis (LTEA) Assay for Cyclin Dependent Kinase Inhibitor 1A (CDKN1A) using HepaRG (AID 2283450); conditions: mRNA level, 48 h; actives raise or lower the signal
Outline: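 HepaRG, 48 h dosing, 8-pt half-log series from 100 uM top, 0.5% DMSO vehicle, duplicates. Readout: TaqMan qRT-PCR of CDKN1A transcript, housekeeping-normalized (ACTB, GAPDH, POLR2A). Up/down curve fit relative to DMSO.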

[4] = read-out: Cyclin D1 (CCND1), CCND1 (gene 595); experiment: LTEA_HepaRG_CCND1: Life Technologies and Expression Analysis (LTEA) Assay for Cyclin D1 (CCND1) using HepaRG (AID 2283451); conditions: mRNA level, 48 h; actives raise or lower the signal;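 as to AC50: differentiated human HepaRG liver cells in serum-free induction medium; TaqMan qRT-PCR transcript level normalised to ACTB GAPDH and POLR2A housekeeping genes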
Outline: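 qRT-PCR (Fluidigm 96.96 array) read-out of transcript level, housekeeping-normalized (ACTB/GAPDH/POLR2A). HepaRG cells, 48 h chemical exposure, 8-point half-log series from 100 uM, 0.5% DMSO vehicle; gain or loss relative to DMSO baseline.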

[5] = read-out: catalase (CAT), CAT (gene 847); experiment: LTEA_HepaRG_CAT: Life Technologies and Expression Analysis (LTEA) Assay for catalase (CAT) using HepaRG (AID 2283452); conditions: mRNA level, 48 h; actives raise or lower the signal
Outline: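 Expression of CAT was quantified by TaqMan qRT-PCR with ACTB/GAPDH/POLR2A normalization after 48 h chemical exposure of HepaRG. Eight-point half-log series, top 100 uM, in 0.5% DMSO; gain or loss fitted against vehicle.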

[6] = read-out: flavin-containing dimethylaniline monooxygenases 3 (FMO3), FMO3 (gene 2328); experiment: LTEA_HepaRG_FMO3: Life Technologies and Expression Analysis (LTEA) Assay for flavin-containing dimethylaniline monooxygenases 3 (FMO3) using HepaRG (AID 2283453); conditions: mRNA level, 48 h; actives raise or lower the signal;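 as to AC50: differentiated human HepaRG liver cells in serum-free induction medium; FMO3 transcript by TaqMan qRT-PCR normalized to ACTB GAPDH and POLR2A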
Outline: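 FMO3 transcript quantified by TaqMan qRT-PCR against three housekeeping genes after 48 h chemical exposure of HepaRG cells. Eight-point half-log series, top 100 uM, 0.5% DMSO vehicle; phenobarbital 1mM induction control; up- or down-regulation fitted.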

[7] = read-out: CFLAR gene, CFLAR (gene 8837); experiment: LTEA_HepaRG_CFLAR: Life Technologies and Expression Analysis (LTEA) Assay for CFLAR gene using HepaRG (AID 2283455); conditions: mRNA level, 48 h; actives raise or lower the signal
Outline: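 Transcript level by qRT-PCR (normalized to ACTB, GAPDH and POLR2A) after 48 h chemical exposure of HepaRG cells, top concentration 100 uM with half-log steps, 0.5% DMSO vehicle, duplicates; fitted bidirectionally against DMSO baseline.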

[8] = read-out: Forkhead box O1 (FOXO1), FOXO1 (gene 2308); experiment: LTEA_HepaRG_FOXO1: Life Technologies and Expression Analysis (LTEA) Assay for Forkhead box O1 (FOXO1) using HepaRG (AID 2283456); conditions: mRNA level, 48 h; actives raise or lower the signal
Outline: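 FOXO1 transcript quantified by qRT-PCR after 48 h chemical exposure (top 100 uM, half-log steps, 0.5% DMSO) of HepaRG cells, housekeeping-normalized (ACTB/GAPDH/POLR2A). Changes fitted in both directions relative to vehicle.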

[9] = read-out: Cytochrome P450 (CYP1A1), CYP1A1 (gene 1543); experiment: LTEA_HepaRG_CYP1A1: Life Technologies and Expression Analysis (LTEA) Assay for Cytochrome P450 (CYP1A1) using HepaRG (AID 2283454); conditions: mRNA level, 48 h; actives raise or lower the signal
Outline: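 qRT-PCR read-out: CYP1A1 transcript normalized to three housekeeping genes, fitted bidirectionally against 0.5% DMSO vehicle baseline. Human HepaRG cells, 48 h chemical exposure, 8-point half-log series topping at 100 uM.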

[10] = CEETOX_H295R_TESTO: CeeTox H295R High-throughput Steroidogenesis Assay for Testosterone (TESTO) (AID 2283457); conditions: actives raise or lower the signal
Outline: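 Readout: testosterone quantified by HPLC-MS/MS (C18, ESI positive) after MTBE liquid-liquid extraction of culture medium. Cells were H295R, 48 h chemical exposure per OECD 456 with modifications. Gain or loss of signal fitted relative to DMSO.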

Fatty acid synthase (Homo sapiens), sequence (P49327 whole entry, looked up): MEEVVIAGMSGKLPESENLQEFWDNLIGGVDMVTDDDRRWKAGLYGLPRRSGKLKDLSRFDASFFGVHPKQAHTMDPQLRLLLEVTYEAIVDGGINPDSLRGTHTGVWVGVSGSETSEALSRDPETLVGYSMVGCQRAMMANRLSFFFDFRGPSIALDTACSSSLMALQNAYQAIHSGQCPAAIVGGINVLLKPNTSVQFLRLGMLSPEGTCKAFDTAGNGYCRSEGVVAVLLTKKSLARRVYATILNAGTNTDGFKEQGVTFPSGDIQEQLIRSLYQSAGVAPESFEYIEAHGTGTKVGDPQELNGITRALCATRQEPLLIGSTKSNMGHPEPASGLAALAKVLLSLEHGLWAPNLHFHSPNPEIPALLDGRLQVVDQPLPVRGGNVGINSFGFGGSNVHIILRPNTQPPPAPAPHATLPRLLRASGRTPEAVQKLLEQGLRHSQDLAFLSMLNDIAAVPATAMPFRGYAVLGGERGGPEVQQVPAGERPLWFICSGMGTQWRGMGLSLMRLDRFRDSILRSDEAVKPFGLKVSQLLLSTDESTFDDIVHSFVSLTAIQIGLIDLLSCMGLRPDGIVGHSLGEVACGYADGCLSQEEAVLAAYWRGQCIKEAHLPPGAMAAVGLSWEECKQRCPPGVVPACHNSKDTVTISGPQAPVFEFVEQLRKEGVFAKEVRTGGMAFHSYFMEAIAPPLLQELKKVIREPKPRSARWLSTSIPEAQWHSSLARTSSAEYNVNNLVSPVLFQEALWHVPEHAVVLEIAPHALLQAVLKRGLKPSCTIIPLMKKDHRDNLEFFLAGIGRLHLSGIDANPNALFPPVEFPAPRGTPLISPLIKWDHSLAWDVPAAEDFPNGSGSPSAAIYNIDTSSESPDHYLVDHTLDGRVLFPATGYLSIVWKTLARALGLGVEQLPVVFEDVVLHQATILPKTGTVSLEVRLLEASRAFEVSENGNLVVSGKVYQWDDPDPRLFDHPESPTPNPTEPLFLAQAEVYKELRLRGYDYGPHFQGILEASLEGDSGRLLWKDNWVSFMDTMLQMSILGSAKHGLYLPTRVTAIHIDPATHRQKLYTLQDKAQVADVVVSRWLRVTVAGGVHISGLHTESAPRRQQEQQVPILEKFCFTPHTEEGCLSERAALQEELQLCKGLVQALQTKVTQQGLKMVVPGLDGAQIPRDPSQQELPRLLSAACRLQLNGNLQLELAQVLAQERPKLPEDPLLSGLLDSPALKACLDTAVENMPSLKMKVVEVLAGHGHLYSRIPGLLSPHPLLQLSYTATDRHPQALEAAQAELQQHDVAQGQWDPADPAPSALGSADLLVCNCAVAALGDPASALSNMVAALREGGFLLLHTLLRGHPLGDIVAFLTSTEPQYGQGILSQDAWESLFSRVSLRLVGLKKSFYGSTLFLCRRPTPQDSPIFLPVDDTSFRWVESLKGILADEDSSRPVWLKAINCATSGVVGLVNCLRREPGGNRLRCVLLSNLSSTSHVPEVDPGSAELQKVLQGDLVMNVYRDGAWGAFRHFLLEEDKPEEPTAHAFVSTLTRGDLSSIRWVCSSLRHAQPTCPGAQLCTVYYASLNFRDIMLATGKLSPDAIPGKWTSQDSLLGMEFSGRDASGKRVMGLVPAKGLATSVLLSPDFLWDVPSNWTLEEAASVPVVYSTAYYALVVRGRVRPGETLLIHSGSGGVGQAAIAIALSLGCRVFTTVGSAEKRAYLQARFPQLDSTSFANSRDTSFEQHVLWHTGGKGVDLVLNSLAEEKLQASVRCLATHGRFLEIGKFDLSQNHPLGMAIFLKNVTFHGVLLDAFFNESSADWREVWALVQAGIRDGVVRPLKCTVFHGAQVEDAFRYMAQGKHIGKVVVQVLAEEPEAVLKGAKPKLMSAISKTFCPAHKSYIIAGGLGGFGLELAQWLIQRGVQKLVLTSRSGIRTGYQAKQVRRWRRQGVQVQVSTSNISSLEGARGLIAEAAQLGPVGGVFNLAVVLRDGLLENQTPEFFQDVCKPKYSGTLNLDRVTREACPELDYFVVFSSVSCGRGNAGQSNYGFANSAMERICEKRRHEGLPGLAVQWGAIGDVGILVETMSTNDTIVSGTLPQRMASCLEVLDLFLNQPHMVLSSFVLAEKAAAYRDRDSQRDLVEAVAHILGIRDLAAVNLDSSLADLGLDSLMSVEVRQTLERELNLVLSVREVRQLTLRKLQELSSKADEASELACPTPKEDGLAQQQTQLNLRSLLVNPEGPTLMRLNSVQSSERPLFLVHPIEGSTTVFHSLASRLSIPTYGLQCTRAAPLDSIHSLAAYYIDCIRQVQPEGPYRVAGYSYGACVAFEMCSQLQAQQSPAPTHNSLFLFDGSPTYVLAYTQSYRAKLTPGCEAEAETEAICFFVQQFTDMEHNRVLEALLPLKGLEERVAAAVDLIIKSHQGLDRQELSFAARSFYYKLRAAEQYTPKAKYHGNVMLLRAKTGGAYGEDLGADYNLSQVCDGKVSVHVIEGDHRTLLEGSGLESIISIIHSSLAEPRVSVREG

## O=C(O)CCCCC(=O)O
[1]
  outcome: inactive
[2]
  outcome: inactive
[3]
  outcome: inactive
[4]
  outcome: inactive
[5]
  outcome: inactive
[6]
  outcome: inactive
[7]
  outcome: inactive
[8]
  outcome: inactive

## Oc1ccc2c(c1)OC[C@@H](N1CCC(O)(c3ccc(F)cc3)CC1)[C@H]2O
[1]
  outcome: inactive
[3]
  outcome: inactive
[4]
  outcome: inactive
[5]
  outcome: inactive
[6]
  outcome: inactive
[7]
  outcome: inactive
[8]
  outcome: inactive

## CCCCOC(=O)CCCCCCCCC(=O)OCCCC
[1]
  outcome: inactive
[3]
  outcome: inactive
[4]
  outcome: inactive
[5]
  outcome: inactive
[6]
  outcome: inactive
[9]
  outcome: inactive
[7]
  outcome: inactive
[8]
  outcome: inactive

## COc1ccc(S(=O)(=O)N2C(=O)[C@@](c3ccccc3OC)(N3C[C@H](O)C[C@H]3C(=O)N(C)C)c3cc(Cl)ccc32)c(OC)c1
[1]
  AC50: 22.7 µM (active)
[2]
  outcome: inactive
[3]
  AC50: 84.9 µM (active)
[4]
  AC50: 85.5 µM (active)
[5]
  AC50: 23.7 µM (active)
[6]
  AC50: 43.3 µM (active)
[7]
  outcome: inactive
[10]
  outcome: inactive

## OC[C@@H](O)[C@@H](O)[C@H](O)[C@H](O)CO
[1]
  outcome: inactive
[2]
  outcome: inactive
[3]
  outcome: inactive
[4]
  outcome: inactive
[5]
  outcome: inactive
[6]
  outcome: inactive
[7]
  outcome: inactive
[8]
  outcome: inactive

## CCCCCC(=O)O
[1]
  outcome: inactive
[2]
  outcome: inactive
[3]
  outcome: inactive
[4]
  outcome: inactive
[5]
  outcome: inactive
[6]
  outcome: inactive
[7]
  outcome: inactive
[8]
  outcome: inactive

## C1CCC(SSC2CCCCC2)CC1
[1]
  outcome: inactive
[3]
  outcome: inactive
[4]
  outcome: inactive
[5]
  outcome: inactive
[6]
  outcome: inactive
[9]
  AC50: 50 µM (active)
[7]
  outcome: inactive
[8]
  outcome: inactive

## O=C(O)Cc1ccccc1Nc1c(Cl)cccc1Cl
[1]
  outcome: inactive
[3]
  outcome: inactive
[4]
  outcome: inactive
[5]
  outcome: inactive
[6]
  outcome: inactive
[7]
  outcome: inactive

## CNCc1cc(F)ccc1Oc1ccc(Cl)c(Cl)c1
[1]
  AC50: 50 µM (active)
[2]
  outcome: inactive
[3]
  AC50: 20.5 µM (active)
[4]
  outcome: inactive
[5]
  AC50: 82.8 µM (active)
[6]
  AC50: 93.3 µM (active)
[7]
  AC50: 12.1 µM (active)
[8]
  outcome: inactive

## CCOC(=O)CCC(=O)OCC
[1]
  outcome: inactive
[2]
  outcome: inactive
[3]
  outcome: inactive
[4]
  outcome: inactive
[5]
  outcome: inactive
[6]
  outcome: inactive
[7]
  outcome: inactive
[8]
  outcome: inactive

## O=c1c(O)c(-c2ccc(O)c(O)c2)oc2cc(O)cc(O)c12
[1]
  outcome: inactive
[3]
  outcome: inactive
[4]
  outcome: inactive
[5]
  outcome: inactive
[6]
  AC50: 80 µM (active)
[7]
  outcome: inactive

## Cc1cc(NC(=O)C(=O)O)cc(C)c1Oc1ccc(O)c2c1CCC2
[1]
  outcome: inactive
[3]
  outcome: inactive
[4]
  outcome: inactive
[5]
  AC50: 0.303 µM (active)
[6]
  outcome: inactive
[9]
  AC50: 0.0026 µM (active)
[7]
  outcome: inactive
[8]
  outcome: inactive
[10]
  outcome: inactive

## Cc1ccccc1Cl
[1]
  outcome: inactive
[2]
  outcome: inactive
[3]
  outcome: inactive
[4]
  outcome: inactive
[5]
  outcome: inactive
[6]
  outcome: inactive
[7]
  outcome: inactive
[8]
  outcome: inactive

## CCCCCCC(=O)OCC
[1]
  outcome: inactive
[3]
  outcome: inactive
[4]
  outcome: inactive
[5]
  outcome: inactive
[6]
  outcome: inactive
[7]
  outcome: inactive

## C=CCOC(=O)c1ccccc1C(=O)OCC=C
[1]
  outcome: inactive
[3]
  outcome: inactive
[4]
  outcome: inactive
[5]
  outcome: inactive
[6]
  outcome: inactive
[9]
  AC50: 50 µM (active)
[7]
  outcome: inactive
[8]
  outcome: inactive

## NCC1(Cc2noc(=O)[nH]2)CCCCC1
[1]
  outcome: inactive
[3]
  outcome: inactive
[4]
  outcome: inactive
[5]
  outcome: inactive
[6]
  outcome: inactive
[9]
  AC50: 73.3 µM (active)
[7]
  outcome: inactive

## CCCCCCCCCCO
[1]
  outcome: inactive
[2]
  outcome: inactive
[3]
  outcome: inactive
[4]
  outcome: inactive
[5]
  outcome: inactive
[6]
  outcome: inactive
[7]
  outcome: inactive
[8]
  outcome: inactive

## COCCOC[C@H](CC1(C(=O)NC2CCC(C(=O)O)CC2)CCCC1)C(=O)Oc1ccc2c(c1)CCC2 (stereo not given in full)
[1]
  outcome: inactive
[2]
  outcome: inactive
[3]
  outcome: inactive
[4]
  AC50: 0.204 µM (active)
[5]
  outcome: inactive
[6]
  outcome: inactive
[7]
  outcome: inactive
[8]
  outcome: inactive

## Cc1cccc(Nc2cc(Cl)nc(SCC(=O)O)n2)c1C
[1]
  outcome: inactive
[3]
  outcome: inactive
[4]
  outcome: inactive
[5]
  outcome: inactive
[6]
  outcome: inactive
[9]
  AC50: 50 µM (active)
[7]
  outcome: inactive
[8]
  outcome: inactive
[10]
  outcome: inactive

## CC(C)(C)c1cc(O)c(C(C)(C)C)cc1O
[1]
  AC50: 50 µM (active)
[2]
  outcome: inactive
[3]
  outcome: inactive
[4]
  outcome: inactive
[5]
  AC50: 78.8 µM (active)
[6]
  AC50: 78.1 µM (active)
[7]
  AC50: 77.4 µM (active)
[8]
  AC50: 77.7 µM (active)

## CC(=O)C(C)=CC1C(C)=CCCC1(C)C (stereo not given)
[1]
  outcome: inactive
[3]
  outcome: inactive
[4]
  outcome: inactive
[5]
  outcome: inactive
[6]
  outcome: inactive
[9]
  outcome: inactive
[7]
  outcome: inactive

## Nc1ccccc1N
[1]
  AC50: 71.4 µM (active)
[3]
  AC50: 50 µM (active)
[4]
  outcome: inactive
[5]
  AC50: 61.7 µM (active)
[6]
  AC50: 63.7 µM (active)
[9]
  AC50: 3.28 µM (active)
[7]
  AC50: 61.4 µM (active)
[8]
  AC50: 82.2 µM (active)

## C[C@]12C=CC(=O)C=C1CC[C@@H]1[C@@H]2C(=O)C[C@@]2(C)[C@H]1CC[C@]2(O)C(=O)CO
[1]
  outcome: inactive
[4]
  AC50: 12.3 µM (active)
[5]
  outcome: inactive
[6]
  outcome: inactive
[7]
  outcome: inactive
[8]
  outcome: inactive
